Source: PubChem BioAssay (NCI)
This is part of a sample that, as a whole, favours compounds with a hit. Of some 83,000 tested, about 20% had one in any assay.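 In brief: 96-well plates, 48 h treatment, single concentration, percent growth endpoint.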 A number with no mark means an inactive call. Activity calls are given as the source filed them. The calls were made as follows: active = growth percent below 10; inactive = the rest.

Experiments:
Assay in all cases: NCI-60 one-dose screen, 48 h (100 = growth as untreated, 0 = no growth, -100 = all killed)
Conditions in all cases: 10 µM
HCT-15 colon = test system: HCT-15 colon
HT29 colon = test system: HT29 colon
SNB-75 CNS = test system: SNB-75 CNS
SNB-19 CNS = test system: SNB-19 CNS
U251 CNS = test system: U251 CNS
PC-3 prostate = test system: PC-3 prostate
SK-MEL-5 melanoma = test system: SK-MEL-5 melanoma
UACC-62 melanoma = test system: UACC-62 melanoma
LOX IMVI melanoma = test system: LOX IMVI melanoma
SK-MEL-28 melanoma = test system: SK-MEL-28 melanoma

SMILES | growth (HCT-15 colon) | growth (HT29 colon) | growth (SNB-75 CNS) | growth (SNB-19 CNS) | growth (U251 CNS) | growth (PC-3 prostate) | growth (SK-MEL-5 melanoma) | growth (UACC-62 melanoma) | growth (LOX IMVI melanoma) | growth (SK-MEL-28 melanoma)
Cc1cc(=O)oc2cc(OCCCCOc3ccc(/C=C/C(=O)Nc4ccc(F)c(Cl)c4)cc3)ccc12 | 97% | 111% | 116% | 93.4% | 95.1% | 99.6% | 85.2% | 92% | 97.6% | 93%
COc1cc2c3c(n(CCCNCCO)c(=O)c2cc1OC)-c1nc2c(cc1C3=O)OCO2 | 48.5% | 5.98% (active) | 18.8% | 13.7% | 12.4% | 27.1% | 30.4% | 1.57% (active) | -90.8% (active) | 72.2%
COc1ccc(CCN2C(=O)/C(=C/c3csc(C#N)n3)SC2=S)cc1OC | -45.4% (active) | -48.4% (active) | 71.7% | 80% | 89.8% | 71.6% | 74.2% | 46.8% | -62.7% (active) | 18.9%
O=C(CNc1nc(-c2ccccc2)cs1)Nc1ccc(Cl)cc1 | -85.4% (active) | -51% (active) | -44.9% (active) | -100% (active) | -87.3% (active) | -40% (active) | -96.9% (active) | -92.4% (active) | -90.5% (active) | -96.2% (active)
CC(=O)Nc1ccc(-c2cn(-c3cccc(C(=O)Nc4ccc(F)c(C(F)(F)F)c4)c3)nn2)cn1 | 20.7% | 6.65% (active) | 119% | 43.8% | -47.8% (active) | 43.1% | 86.1% | 55.9% | 8.57% (active) | 60.3%
O=C(c1ccc(-n2c(=O)[nH]c3ccccc3c2=O)cc1)N1CCOCC1 | 99.2% | 114% | 80.9% | 95.5% | 105% | 103% | 107% | 92.9% | 104% | 108%
COc1cc(OC(F)(F)F)ccc1C(=O)Nc1sc2c(c1C#N)CCC(=O)C2 | 14.6% | 95% | 93.7% | 91.8% | 7.29% (active) | 37.6% | 72.3% | 65.6% | 64.7% | 121%
Cc1ccc(/C=C/C(=O)c2ccc(NC(=O)CSc3nnc(-c4c[nH]c5ccccc45)n3-c3ccccc3)cc2)cc1 | 79.5% | 100% | 91.5% | 87.9% | 78.5% | 71.8% | 94% | 75.8% | 78.4% | 99.1%
C/C(=C\c1ccc(O)cc1O)c1ccc2ccc(O)cc2[o+]1 | 12.3% | 93.1% | 98.1% | 71% | 23.5% | 62.7% | 76.3% | 59.5% | 2.95% (active) | 62.3%
C/C(=N\N=C\c1ccc(N(C)C)cc1)c1ccc2c(c1)Nc1ccccc1S2 | 22% | 52.5% | 69.6% | 63.1% | 29.4% | 54% | 36.1% | 70.7% | 55% | 85.7%
CN(CCF)c1ccc(/C=C/C(=O)c2ccc(N)cc2O)cc1 | 49.8% | 42.8% | 102% | 84.1% | 70.3% | 86.5% | 68.1% | 90.1% | 78.9% | 101%
COc1ccc(-c2nc(S(=O)(=O)c3ccc(C)cc3)c(S(=O)(=O)CC(=O)N(C)Cc3ccccc3)o2)cc1 | -39.6% (active) | 8.42% (active) | 78.7% | 72.1% | 23.6% | 63.7% | 78.4% | 46.7% | -91.1% (active) | 64.8%
CCOc1ccc2ncc(C#Cc3cncc(C(=O)Nc4ccc(CN5CCN(C)CC5)c(C(F)(F)F)c4)c3)n2n1 | -86.1% (active) | -51% (active) | -88.8% (active) | -63.3% (active) | -41.5% (active) | -34.9% (active) | -83.4% (active) | -71.3% (active) | -80% (active) | -83.1% (active)
N#Cc1ccc(NC(=O)CSc2ccc(-c3ccc(Br)cc3)nn2)cc1 | 72.7% | 84.1% | 76% | 64% | 87.7% | 58.6% | 4.86% (active) | 29.9% | 52.8% | 62.4%
CN(C)CCNC(=O)OCCCCOc1cc(O)c2c(=O)cc(-c3ccccc3)oc2c1 | -51.8% (active) | -54.4% (active) | 103% | -32.7% (active) | -64.1% (active) | 10.3% | -100% (active) | -88.4% (active) | -100% (active) | -91.5% (active)
O=C(CSc1nnc(-c2c[nH]c3ccccc23)n1-c1ccccc1)Nc1ccc(C(=O)/C=C/c2ccccc2Cl)cc1 | 67% | 91.6% | 80.3% | 84.8% | 65.7% | 61.2% | 89.8% | 72.1% | 56.6% | 96.3%
COc1cc(Cn2c(C(F)(F)F)cc3c(Cl)ncnc32)ccn1 | -48.3% (active) | 69.7% | -60.9% (active) | -8.63% (active) | 12.7% | 29.3% | -20.4% (active) | 0.529% (active) | -100% (active) | 27.9%
Cc1ccc(-c2nc3ccc(C(=O)N=Nc4c(O)[nH]c5ccc(Cl)cc45)cc3[nH]2)cc1 | 67.7% | 13.2% | -49.3% (active) | -24% (active) | -100% (active) | -51.9% (active) | 22.1% | 22.6% | -100% (active) | -1.61% (active)
C=C1CC[C@H](C(=C)C)[C@H]2C=C(C)C(=O)C3=C(C(=O)[C@@](C)(O)C3)[C@H]12 | -80.8% (active) | -37.6% (active) | -71% (active) | -90.9% (active) | -95.9% (active) | -73.2% (active) | -90.4% (active) | -53.5% (active) | -75.9% (active) | -89.2% (active)
Cc1cccc2cc(-c3cc(-c4ccccc4)nc(=O)[nH]3)c(Cl)nc12 | 64.1% | 107% | 89.1% | 68% | 62.6% | 77.6% | 96.3% | 80.1% | 54.1% | 103%
COc1ccccc1[C@H]1C(C(=O)c2ccc(Cl)cc2)C2(N[C@@H]1c1ccccc1)C(=O)Nc1ccc(Cl)cc12 (stereo not given in full) | 7.83% (active) | -3.95% (active) | 40.9% | 21.2% | 17% | 13.3% | -75.4% (active) | -27.3% (active) | -74.6% (active) | 35.1%
CCOc1ccc(/C=N/NC(=O)Cn2nc(Cc3ccccc3)c3onc(C)c3c2=O)cc1 | 63.1% | 42% | -23.7% (active) | -3.49% (active) | -21.4% (active) | 22.5% | 68.3% | 36.9% | 14.2% | 54.3%
Oc1ccc(/C=C2\CCCc3cc4ccc(O)cc4[o+]c32)c(O)c1 | 10.1% | 88.5% | 91.9% | 58% | 8.94% (active) | 28.8% | 69.6% | 25% | -31.1% (active) | 33.9%
COc1cnc2c(c1)C(=O)c1c-2n(CCCNCCO)c(=O)c2cc(OC)c(OC)cc12 | 32.3% | 12.1% | 59.6% | 18.7% | 20.8% | 43.2% | 12% | -2.88% (active) | -78% (active) | 70.2%
COc1cc(C2CC(c3ccccc3)=Nc3c(N)nc(N)nc3N2)ccc1Oc1nc(Nc2ccc(F)cc2)nc(N(C)C)n1 (stereo not given) | 20.8% | 24.7% | 61% | 62.2% | 56.3% | 40.7% | -97.8% (active) | 48.5% | 23.2% | 67.8%
[2H]C([2H])([2H])Oc1ccc2ncc(C#Cc3cncc(C(=O)Nc4ccc(CN5CCN(C)CC5)c(C(F)(F)F)c4)c3)n2n1 | -87.7% (active) | -52.8% (active) | -66.4% (active) | -57.9% (active) | -31.4% (active) | -61.6% (active) | -96.1% (active) | -77.5% (active) | -68.4% (active) | -83.8% (active)
O=C(c1ccc(O)cc1)C1[C@H](c2ccc(Br)cc2)[C@@H](c2ccccc2)NC12C(=O)Nc1ccccc12 (stereo not given in full) | 24.6% | -9.34% (active) | 46.5% | 47.8% | 22% | 32.1% | 30.1% | 50.9% | -96.9% (active) | 78.5%
